# Rows were chosen to be rich in hits. Some 7.3% of all compounds tested hit in one or more screens of this group.
# Vaccinia Venus: vaccinia inhibition (Venus reporter) | Vaccinia virus Venus reporter expression, fluorescence | Potency, µM (titrated, usually from 36.5 µM), for inactives: at the top dose activity change, negative = inhibition, actives largely listed as inhibitors | 330,000 compounds, 0.46% hits | AID 720580; calls by dose curve; tested in A549 cells; note: potency is the fitted concentration of half-maximal effect; nearly all actives have a fitted effect of over 30% in size
# HCMV inh: inhibitors of human cytomegalovirus; HFF cells, HCMV-luciferase reporter, 72 h; hits give low values; activity change, negative = inhibition, % at 57.5 µM; 410,000 compounds, 4.5% hits; in the data active = activity change below about -60%; inconclusive = no clear call, values can overlap the other calls; inactive = above about -39%
#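 Screen run at 2 compound doses on HFFs infected with reporter HCMV, MOI 1 PFU/cell. Luciferase activity from cell lysates at 72 h post infection gave inhibition relative to buffer-only and Salinomycin wells.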
# FMDV inh: blocks foot and mouth disease virus. FMDV antiviral cell-based qHTS. Potency, µM (top dose mostly 57.9 µM), inactives show at the top dose activity change, negative = inhibition, hits mostly inhibitors. 410,000 compounds, 1.2% hits; calls by dose curve; tested in HEK293T cells; note: read-out not given here; potency is the fitted concentration of half-maximal effect; nearly all actives have a fitted effect of over 45% in size
# HCV inhibitor: blocks hepatitis C virus | Huh7.5.1 HCVcc-Cre infection, luciferase reporter, 44 h | 340,000 compounds, 3.4% hits | Potency, µM (top dose mostly 41.8 µM), for inactives: at the top dose activity change, negative = inhibition, hits mostly inhibitors; active = well fitted inhibition curve with a large enough effect; inconclusive = small, poorly fitted or top-dose-only effect, or another doubt; inactive = no such curve, though single readings can be large or run the other way; note: potency is the fitted concentration of half-maximal effect
#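 Infectious HCV cell culture screen: compound-treated cells (1,000/well, pre-plated 4 h) are infected with HCVcc-Cre at roughly 0.5 moi and grown 44 h. Infection is quantified by luciferase signal after 15 min substrate incubation at room temperature.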
# Vaccinia mCherry: inhibitors of vaccinia virus infection (mCherry reporter signal). AID 720579. Vaccinia virus mCherry reporter infection, fluorescence. Potency, µM (series often up to 36.5 µM), for inactives: at the highest dose activity change, negative = inhibition, actives largely listed as inhibitors. 310,000 compounds, 0.63% hits; calls by dose curve; tested in A549 cells; note: potency is the fitted concentration of half-maximal effect; nearly all actives have a fitted effect of over 35% in size
# Starred values were filed as active, the others as inactive; i = inactive; u = inconclusive; x = not tested or not shown; [ ] = remark or other dose. % is set by controls: 0 for no effect and ±100 for the full control effect.
SMILES,Vaccinia Venus,HCMV inh,FMDV inh,HCV inhibitor,Vaccinia mCherry
CCN(CC(=O)Nc1c(F)cccc1F)C(=O)c1cc(-c2cccs2)nn1-c1ccccc1,-10%,-33,u,14µM*,i
Cc1ccc(C(=O)NC2CCCCCCC2)c(Cl)c1,x,-79*,-46%,15%,x
COc1ccc(C)cc1S(=O)(=O)NCCC1=CCCCC1,x,31,64%,35µM*,x
Cc1ccc(C)n1C1C(=O)N(C)c2ccc(F)cc21 (centres undefined),x,26,x,x,x
CC1(C(=O)NS(=O)(=O)c2cccc(C#N)c2)CCN1C(=O)CCC1CCCC1 (centres undefined),3%,4,-6%,x,31%
N#CC1(NC(=O)Cn2ncc(Cl)c(Cl)c2=O)CCCCC1,u,-14,u,4.5µM*,u
O=C(Nc1ncc([N+](=O)[O-])s1)c1cccc([N+](=O)[O-])c1,u,-99*,-73%,u,u
O=C(Nn1c(SCc2cccc([N+](=O)[O-])c2)nc2ccccc2c1=O)c1ccccc1,-7%,17,51%,-10%,i
COc1cc(C2CC(=O)c3c([nH]c(C(=O)OC4CCCC4)c3C)C2)cc(OC)c1OC (centres undefined),u,-98*,u,x,u
CN(C)c1ncc2nc(-c3ccc(Cl)cc3)c(=O)n(Cc3cccs3)c2n1,x,x,-15%,x,x
CC(C)C[C@@H](CO)N(Cc1ccccc1)S(=O)(=O)N(Cc1ccccc1)[C@@H](CO)CC(C)C,22µM*,x,u,-7%,u
O=C(CCS(=O)(=O)c1nc(-c2cccs2)cc(C(F)(F)F)n1)Nc1ccc(Br)cc1,-16%[7.34 µM],-98*,40µM*,x,-12%[7.34 µM]
C[n+]1ccc(/C=C/c2cc[n+](C)c3ccccc23)c2ccccc21,10µM*,x,x,x,u
Nc1c(Cl)ncnc1N/N=C/c1ccc2ccccc2n1,u,-98*,-13%,4µM*,2.8µM*
CCOC(=O)C1=C(COC(=O)/C=C/c2ccc(OC)cc2)NC(=O)NC1C (centres undefined),-27%,-5,u,3.2µM*,u
CCOc1ccc(NC(=O)COc2ccc(C(=O)NCCc3ccccc3)cc2)cc1,2%,-81*,-5%,-13%,-13%
Cc1cc(N2CCN(c3ccc(C(F)(F)F)cc3[N+](=O)[O-])CC2)c2ccccc2n1,x,-29,u,10µM*,x
COc1cc([N+](=O)[O-])ccc1NC(=O)Nc1ccc2c(c1)OCCO2,-14%,6,-30%,7.1µM*,-16%
CC(=O)c1sc(NC(=O)C2(F)C(F)(F)C(F)(F)C(F)(F)C(F)(F)C2(F)F)nc1C,u,-98*,x,10µM*,u
COc1ccc2c(c1)[C@@H](NC(=O)c1c(C)noc1C)[C@H](C)[C@@H](c1ccccc1)N2C(=O)NC(C)C,x,0,x,x,x
Cc1ccc(-c2nc(S(=O)(=O)c3ccc(F)cc3)c(SCC(=O)NCC3CCCO3)o2)cc1 (centres undefined),-2%,-38,-9%,2%,-7%
O=C(O)CCCCCNS(=O)(=O)/C=C/c1ccccc1,5%,-18,-4%,18%,10%
Cc1ccc(S(=O)(=O)CCC(O)c2ccc(Cl)cc2)cc1 (centres undefined),x,-102*,-17%,10%,x
C=CCNc1nc(C(=O)OCC(=O)c2ccc(Cl)cc2)cs1,4%,-23,10%,-4%,-14%
CC1CCN(CCCNC(=O)c2cc3c(s2)-c2ccccc2OC3)CC1,x,-18,-9%,u,x
SMILES,Vaccinia Venus,HCMV inh,FMDV inh,HCV inhibitor,Vaccinia mCherry
O=C(CN1C(=O)NC2(CCCCCC2)C1=O)Nc1ccc(OC(F)(F)F)cc1,-30%,-19,-16%,x,-15%
COc1ccc(CN(C)C(=O)C2CSC3(C)CCC(=O)N23)c(OC)c1 (centres undefined),6%,0,-15%,x,i
CCCCCC(=O)Nc1cc(S(=O)(=O)O)cc2cc(S(=O)(=O)O)cc(O)c12,-12%,-78*,-17%,17%,-22%
Cc1ccc(S(=O)(=O)N2CCOCC2)cc1C(=O)Nc1ccc(-c2cn3ccsc3n2)cc1,-30%,-16,u,10µM*,u
COc1ccc(NC(=O)c2oc3ccc4c(c3c2C)C(=O)CC(C)(C)O4)cc1OC,-5%,69,19%,x,-18%
Cc1cc(C(=O)Nc2cccc(-c3ccc(N4CCOCC4)nn3)c2)ccc1[N+](=O)[O-],-5%,-25,-17%,10µM*,u
Cc1cnc(C)c(-c2cccc3c2OC(CNC(=O)/C=C/c2ccc(F)c(F)c2)C3)n1 (centres undefined),-4%,x,-16%,x,-15%
O=[N+]([O-])c1cc2no[n+]([O-])c2cc1N1CCCCC1,-11%,-63*,32µM*,u,i
CCCc1ccc(Oc2cn[nH]c2-c2ccc(O)c(C)c2O)cc1,-30%,-61*,x,13µM*,-11%
Oc1ccc2c3c1OC1c4oc5ccccc5c4C[C@@]4(O)[C@@H](C2)N(CC2CC2)CC[C@]314 (some centres undefined),-12%,-61*,-2%,-5%,i
Cc1cc(C)cc(-c2nnc(SCC(=O)N3CCN(C(=O)c4ccco4)CC3)o2)c1,u,-10,u,u,8.9µM*
O=c1c(-c2ccc(Cl)cc2)nc2cncnc2n1Cc1ccccc1Cl,x,x,1%,x,x
Cc1ccc(CNc2ncnc3cc(Cl)ccc23)cc1,x,u,u,11µM*,x
Cn1nc([N+](=O)[O-])nc1Oc1ccccc1F,-7%,0,-11%,29%,-1%
CCC1CCCCN1CCCNC(=O)c1ccc2c(c1)N(Cc1cccc(C)c1)C(=O)c1ccccc1S2(=O)=O (centres undefined),u,-64*,-3%,x,-8%
Cc1sc2ccccc2[n+]1C,1%,x,x,x,-15%
O=C(Nc1ccccc1)Nc1ccc2c(c1)CCC2,x,55,22%,-25%,x
COc1ccccc1OCc1nnc(SCC(=O)Nc2nnc(C3CC3)s2)n1C,-10%,-32,-9%,-21%,i
Cc1ccc(NC(=O)C2CCN(S(=O)(=O)c3ccc4c(c3)CC(C)N4C(=O)C3CCC3)CC2)nc1 (centres undefined),u,-86*,u,8.9µM*,-10%
COc1ccc(C2c3cccn3CCN2S(=O)(=O)c2ccc([N+](=O)[O-])cc2)cc1 (centres undefined),-24%,-8,-30%,x,u
CCCc1ccc(C(=O)NC(=O)c2ccccc2O)cc1,-2%[7.34 µM],-89*,u,u,i[7.34 µM]
O=C(c1cc(-c2ccncc2)nc2ccc(Br)cc12)N1CCN(c2ccccn2)CC1,-9%,41,u,-3%,x
Cc1cc(OCC(=O)OC(C)C(=O)Nc2ccc(N3CCOCC3)cc2)ccc1Cl (centres undefined),x,4,5%,15%,x
CN1C(=O)/C(=C/c2ccccc2F)Sc2ccc(C(=O)N3CCCC3)cc21,u,-14,-26%,u,-17%
COc1ccc(CNS(=O)(=O)c2c(C)[nH]c(C)c2C(=O)N2CCCC2)cc1,-2%[7.34 µM],-62*,-13%,1%,-13%[7.34 µM]

# High-throughput results (PubChem)
